Data as given in PubChem BioAssay (NCI).
This is part of a sample that, as a whole, favours compounds with a hit. Of some 79,000 tested, about 15% had one in any assay. Values without a mark were called inactive. Active and inactive are the calls of the source. No stated cut-off is given here; in the data, active means growth inhibition above about 70%; inactive means the rest.

Legend:
[1] = NCI Yeast Anticancer Drug Screen. Data for the rad50 strain (AID 155);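 further: 0% = growth of vehicle-only cultures of the same strain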; details: S. cerevisiae rad50 strain growth inhibition, active compounds read high
Method in brief: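 Readout: growth inhibition relative to vehicle-treated cultures. Compound exposure was carried out in a genetically defined yeast strain deficient in DNA damage repair.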

[2] = NCI Yeast Anticancer Drug Screen. Data for the mec2-1 strain (AID 157); details: S. cerevisiae mec2-1 strain, active compounds read high
Method in brief: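 Readout is yeast growth inhibition, normalised to vehicle-treated controls, in the mec2-1 strain exposed to compound.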

[3] = NCI Yeast Anticancer Drug Screen. Data for the sgs1 mgt1 strain (AID 161);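 further: 0% = growth of cultures given vehicle only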; details: S. cerevisiae sgs1 mgt1 strain, active compounds read high
Method in brief: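 Yeast cells carrying a defined DNA-repair defect were exposed to test compounds. Growth inhibition was measured relative to vehicle-treated controls.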

[4] = NCI Yeast Anticancer Drug Screen. Data for the cln2 rad14 strain (AID 165);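 further: 0% = growth equal to vehicle treated cultures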; details: S. cerevisiae cln2 rad14 strain, active compounds read high
Method in brief: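 Relative to vehicle controls, growth inhibition of compound-treated cln2 rad14 yeast was recorded.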

[5] = NCI Yeast Anticancer Drug Screen. Data for the bub3 strain (AID 167); details: S. cerevisiae bub3 mutant strain, active compounds read high
Method in brief: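 Readout: yeast growth inhibition, expressed relative to vehicle-only wells. The test organism is a mutant strain from a panel with lesions in DNA repair or checkpoint genes.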

[6] = NCI Yeast Anticancer Drug Screen. Data for the mlh1 rad18 strain (AID 175); details: S. cerevisiae mlh1 rad18 strain growth inhibition, active compounds read high
Method in brief: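 Test agents were incubated with a yeast strain of defined genotype (DNA damage repair defect). Inhibition of growth was derived by comparison with vehicle-exposed cultures.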

[7] = at 5.0 µM (retest, dose inferred, filed as 0.5)
[8] = at 50.0 µM (retest, dose inferred, filed as 5.0)

Structure (SMILES) | growth inhibition [1, 7] | growth inhibition [1, 8] | growth inhibition ([1]; at 50.0 µM) | growth inhibition [2, 7] | growth inhibition [2, 8] | growth inhibition ([2]; at 50.0 µM) | growth inhibition [3, 7] | growth inhibition [3, 8] | growth inhibition ([3]; at 50.0 µM) | growth inhibition [4, 7] | growth inhibition [4, 8] | growth inhibition ([4]; at 50.0 µM) | growth inhibition [5, 7] | growth inhibition [5, 8] | growth inhibition ([5]; at 50.0 µM) | growth inhibition [6, 7] | growth inhibition [6, 8] | growth inhibition ([6]; at 50.0 µM)
O=C1CCCC1C(=O)OC1CCCC1 (stereo not given) | 42% | 13% | -7.55% | 13% | 4% | -15% | 7% | 2% | -18.6% | 14% | 3% | 48.5% | 24% | 0% | -19.3% | 14% | 0% | -11.4%
CCOc1ccccc1C(=O)Oc1cccc(C)c1 | -7% | -1% | 1.95% | -8% | -18% | -9.75% | -2% | 12% | 5.55% | -21% | 32% | -5.2% | 6% | -6% | 11.8% | -19% | 17% | 18.9%
CC(C)C1=C2CCC3(C)C(CCC4C5C6OCC5(CCC6(C)C)CCC43C)C2(C)CC1 (stereo not given) | 22% | 49% | 72.5% (active) | 6% | 40% | 77.5% (active) | 19% | 69% | 82.3% (active) | 27% | 62% | 83.7% (active) | 10% | 57% | 77% (active) | 17% | 45% | 65.5%
Cn1c(=O)nc2n(-c3ccc(Cl)cc3)c3cc(Cl)ccc3nc-2c1=O | 7% | 20% | 20.6% | 4% | 9% | 24.1% | 9% | 15% | 7.8% | 15% | 20% | 16.9% | 17% | 18% | -6.9% | 7% | 20% | 77% (active)
C/C=C/C1=C(Cl)C(=O)[C@@H](Cl)[C@@]1(O)C(=O)OC | 48% | 97% (active) | 87% (active) | 61% | 99% (active) | 90.1% (active) | 78% (active) | 99% (active) | 91% (active) | 21% | 97% (active) | 79.2% (active) | 66% | 95% (active) | 87.3% (active) | 85% (active) | 99% (active) | 90.2% (active)
Nc1ccccc1/C=C1/Sc2cc[nH]c2C1=O | 2% | 5% | 4.9% | 1% | -1% | 5.55% | -2% | -5% | -15.8% | -1% | -3% | 3.1% | 15% | 40% | 83.8% (active) | 3% | 10% | -9.8%
N#CC(c1c(Cl)cccc1N1CCCCC1)N1CCCCC1 (stereo not given) | 31% | 75% (active) | 86.9% (active) | 34% | 78% (active) | 87.4% (active) | 41% | 85% (active) | 87.6% (active) | 30% | 61% | 80.4% (active) | 37% | 92% (active) | 91.2% (active) | 46% | 84% (active) | 87.7% (active)
CN(C)C(=S)NC(=S)Nc1ccc2ccccc2c1 | 5% | 88% (active) | 62.8% | 17% | 89% (active) | 40.9% | 34% | 82% (active) | 66.2% | 8% | 87% (active) | 46.5% | 2% | 92% (active) | 57.4% | 12% | 92% (active) | 73.3% (active)
COc1cc(C2=NCCO2)cc(OC)c1OC | -158% | -155% | 9.4% | -45% | -52% | -5.5% | -62% | -60% | -3.85% | -59% | -62% | 61.9% | -67% | -79% | 0.55% | -196% | -117% | 3.95%
Cc1cc(S(=O)(=O)Nc2nc(N)nc(N(C)C)n2)c(SC(C(=O)O)c2ccccc2)cc1Cl (stereo not given) | -11% | -4% | -8.65% | -3% | -15% | 14.1% | -11% | -8% | -0.25% | -15% | 4% | 93.2% (active) | 14% | -17% | 16.1% | -9% | -3% | 5.3%
